According to PubChem BioAssay (NCATS):
Results filed as inconclusive are left out. A call without a number means that no potency is given here. The source made the active and inactive calls. Calls come from the whole dose curve; as a rule, active = well fitted curve in the direction sought with a large enough effect; inconclusive = small, poorly fitted or top-dose-only effect, or another doubt; inactive = no such curve, though single readings can be large; an effect the other way counts as inactive or inconclusive.

Assay: MultiTox-Fluor Cytotoxicity Assay - LYMP1-002 - Live Cells (AID 955)
Details: LYMP1-002 lymphoblastoid live-cell protease fluorescence viability; series mostly up to 46.1 µM
Summary of the method: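 In this qHTS viability format, lymphoblastoid cells (LYMP1-002, human) received compound for 16 hr at 37 C. Fluorogenic GF-AFC cleavage by viable cells was detected at 405/510 nm after 1 h at room temperature.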

Row | Compound | outcome
1 | CC(C#N)CCC#N (stereo unspecified) | inactive
2 | Nc1cc(Cl)ccc1Cl | inactive
3 | Nc1cccc(Cl)c1 | inactive
4 | ClCc1ccccc1 | inactive
5 | CCC/C=N/O | inactive
6 | COc1c(C(C)(C)C)cc([N+](=O)[O-])c(C)c1[N+](=O)[O-] | inactive
7 | O=S(=O)(Cl)c1ccccc1 | inactive
8 | C=CCOCC1CO1 (stereo unspecified) | inactive
9 | c1ccoc1 | inactive
10 | Clc1ccccc1 | inactive
11 | ClC(Cl)(Cl)C(Cl)(Cl)Cl | inactive
12 | CCOC(=O)C1OC1(C)c1ccccc1 (stereo unspecified) | inactive
13 | C/C=C/CC#N | inactive
14 | ClC(Cl)C(Cl)Cl | inactive
15 | C=CCCl | inactive
16 | Oc1c(Cl)cccc1Cl | inactive
17 | Brc1cccc(-c2ccccc2)c1 | inactive
18 | C=CCO | inactive
19 | OCCCCO | inactive
20 | Nn1cnnc1 | inactive

Row | Compound | outcome
21 | BrCCc1ccccc1 | inactive
22 | Cc1ccccc1[N+](=O)[O-] | inactive
23 | CCCCOC(=O)c1ccccc1N | inactive
24 | Clc1cc(Cl)c(Cl)c(Cl)c1 | inactive
25 | Cc1ccc(N)c(C)c1 | inactive
26 | C1CC2OC2CC1C1CO1 (stereo unspecified) | inactive
27 | CN(C)C(=O)Cl | inactive
28 | CC(=O)NNc1ccccc1 | inactive
29 | Cc1ccc(N=C=O)cc1N=C=O | inactive
30 | O=C(Cl)OCc1ccccc1 | inactive
31 | C=CC(=O)OC | inactive
32 | CCN(CC)N=O | inactive
33 | OCC(Cl)CCl (stereo unspecified) | inactive
34 | CC(C)CON=O | inactive
35 | CC[N+](=O)[O-] | inactive
36 | CC(C)(Cl)[N+](=O)[O-] | inactive
37 | C[N+](=O)[O-] | inactive
38 | CC(C)OC(=O)Cc1ccccc1 | inactive
39 | ClCC(Br)CBr (stereo unspecified) | inactive

Assay: MultiTox-Fluor Cytotoxicity Assay - LYMP1-002 - Dead Cells (AID 960); note: nearly all actives have a fitted effect of over 60% in size
Details: LYMP1-002 lymphoblastoid cells, dead-cell protease fluorescence; series mostly up to 46.1 µM
Summary of the method: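 Concentration-dependent increases in membrane-leaked protease activity are quantified in LYMP1-002 cells after 16 hr treatment; values are normalized against DMSO and tetraoctylammonium bromide (15 uM) controls and AC50 derived by Hill modeling.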

Row | Compound | Potency
40 | Nc1cc(Cl)ccc1Cl | inactive
41 | Nc1cccc(Cl)c1 | inactive
42 | ClCc1ccccc1 | inactive
43 | CCC/C=N/O | inactive
44 | COc1c(C(C)(C)C)cc([N+](=O)[O-])c(C)c1[N+](=O)[O-] | inactive
45 | O=S(=O)(Cl)c1ccccc1 | inactive
46 | C=CCOCC1CO1 (stereo unspecified) | inactive
47 | c1ccoc1 | inactive
48 | ClC(Cl)(Cl)C(Cl)(Cl)Cl | inactive
49 | CCOC(=O)C1OC1(C)c1ccccc1 (stereo unspecified) | inactive
50 | C/C=C/CC#N | inactive
51 | C=CCCl | inactive
52 | Brc1cccc(-c2ccccc2)c1 | inactive
53 | Nn1cnnc1 | inactive
54 | BrCCc1ccccc1 | inactive
55 | Cc1ccccc1[N+](=O)[O-] | inactive
56 | Clc1cc(Cl)c(Cl)c(Cl)c1 | inactive
57 | Cc1ccc(N)c(C)c1 | inactive
58 | C1CC2OC2CC1C1CO1 (stereo unspecified) | inactive
59 | Cc1ccc(N=C=O)cc1N=C=O | inactive
60 | O=C(Cl)OCc1ccccc1 | inactive
61 | C=CC(=O)OC | inactive
62 | OCC(Cl)CCl (stereo unspecified) | inactive
63 | CC[N+](=O)[O-] | inactive
64 | CC(C)(Cl)[N+](=O)[O-] | inactive
65 | C[N+](=O)[O-] | inactive
66 | CC(C)OC(=O)Cc1ccccc1 | inactive
67 | ClCC(Br)CBr (stereo unspecified) | inactive

Assay: MultiTox-Fluor Cytotoxicity Assay - LYMP1-003 - Dead Cells (AID 961); note: nearly all actives have a fitted effect of over 70% in size
Details: LYMP1-003 lymphoblastoid cells, dead-cell protease fluorescence; series mostly up to 92.2 µM
Summary of the method: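 LYMP1-003 human lymphoblastoid cells (2500/well) exposed to compound 16 h at 37 C in complete medium; dead-cell protease read with bis-AAF-R110 fluorescence (Ex/Em 485/520) after 60 min at room temperature. Normalized to DMSO and 15 uM tetraoctylammonium bromide; AC50 from Hill fit.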

Row | Compound | Potency
68 | CC(C#N)CCC#N (stereo unspecified) | inactive
69 | Nc1cc(Cl)ccc1Cl | inactive
70 | Nc1cccc(Cl)c1 | inactive
71 | ClCc1ccccc1 | inactive
72 | CCC/C=N/O | inactive
73 | COc1c(C(C)(C)C)cc([N+](=O)[O-])c(C)c1[N+](=O)[O-] | inactive
74 | O=S(=O)(Cl)c1ccccc1 | inactive
75 | C=CCOCC1CO1 (stereo unspecified) | inactive
76 | c1ccoc1 | inactive
77 | Clc1ccccc1 | inactive
78 | ClC(Cl)(Cl)C(Cl)(Cl)Cl | inactive
79 | CCOC(=O)C1OC1(C)c1ccccc1 (stereo unspecified) | inactive
80 | C/C=C/CC#N | inactive
81 | ClC(Cl)C(Cl)Cl | inactive
82 | C=CCCl | inactive
83 | Oc1c(Cl)cccc1Cl | inactive
84 | Brc1cccc(-c2ccccc2)c1 | inactive
85 | OCCCCO | inactive

Row | Compound | Potency
86 | Nn1cnnc1 | inactive
87 | BrCCc1ccccc1 | inactive
88 | Cc1ccccc1[N+](=O)[O-] | inactive
89 | CCCCOC(=O)c1ccccc1N | inactive
90 | Clc1cc(Cl)c(Cl)c(Cl)c1 | inactive
91 | Cc1ccc(N)c(C)c1 | inactive
92 | C1CC2OC2CC1C1CO1 (stereo unspecified) | inactive
93 | CN(C)C(=O)Cl | inactive
94 | CC(=O)NNc1ccccc1 | inactive
95 | Cc1ccc(N=C=O)cc1N=C=O | inactive
96 | C=CC(=O)OC | inactive
97 | CCN(CC)N=O | inactive
98 | OCC(Cl)CCl (stereo unspecified) | inactive
99 | CC(C)CON=O | inactive
100 | CC[N+](=O)[O-] | inactive
101 | CC(C)(Cl)[N+](=O)[O-] | inactive
102 | C[N+](=O)[O-] | inactive

Assay: MultiTox-Fluor Cytotoxicity Assay - LYMP1-003 - Live Cells (AID 962);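 note: cytotoxic hits lower the live-cell protease signal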
Details: LYMP1-003 lymphoblastoid cells, MultiTox-Fluor live-cell protease fluorescence; series mostly up to 92.2 µM
Summary of the method: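 Human lymphoblastoid line LYMP1-003 in complete culture medium, treated 16 hr with titrated compounds. Viable cells quantified via cell-permeant GF-AFC substrate fluorescence; AC50 derived by Hill fitting.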

Row | Compound | outcome
103 | CC(C#N)CCC#N (stereo unspecified) | inactive
104 | Nc1cc(Cl)ccc1Cl | inactive
105 | Nc1cccc(Cl)c1 | inactive
106 | ClCc1ccccc1 | inactive
107 | CCC/C=N/O | inactive
108 | COc1c(C(C)(C)C)cc([N+](=O)[O-])c(C)c1[N+](=O)[O-] | inactive
109 | O=S(=O)(Cl)c1ccccc1 | inactive
110 | C=CCOCC1CO1 (stereo unspecified) | inactive
111 | c1ccoc1 | inactive
112 | Clc1ccccc1 | inactive
113 | ClC(Cl)(Cl)C(Cl)(Cl)Cl | inactive
114 | CCOC(=O)C1OC1(C)c1ccccc1 (stereo unspecified) | inactive
115 | C/C=C/CC#N | inactive
116 | ClC(Cl)C(Cl)Cl | inactive
117 | C=CCCl | inactive
118 | Oc1c(Cl)cccc1Cl | inactive
119 | Brc1cccc(-c2ccccc2)c1 | inactive
120 | C=CCO | inactive
121 | OCCCCO | inactive
122 | Nn1cnnc1 | inactive

Row | Compound | outcome
123 | BrCCc1ccccc1 | inactive
124 | Cc1ccccc1[N+](=O)[O-] | inactive
125 | CCCCOC(=O)c1ccccc1N | inactive
126 | Clc1cc(Cl)c(Cl)c(Cl)c1 | inactive
127 | Cc1ccc(N)c(C)c1 | inactive
128 | C1CC2OC2CC1C1CO1 (stereo unspecified) | inactive
129 | CN(C)C(=O)Cl | inactive
130 | CC(=O)NNc1ccccc1 | inactive
131 | Cc1ccc(N=C=O)cc1N=C=O | inactive
132 | O=C(Cl)OCc1ccccc1 | inactive
133 | C=CC(=O)OC | inactive
134 | CCN(CC)N=O | inactive
135 | OCC(Cl)CCl (stereo unspecified) | inactive
136 | CC(C)CON=O | inactive
137 | CC[N+](=O)[O-] | inactive
138 | CC(C)(Cl)[N+](=O)[O-] | inactive
139 | C[N+](=O)[O-] | inactive
140 | CC(C)OC(=O)Cc1ccccc1 | inactive
141 | ClCC(Br)CBr (stereo unspecified) | inactive
